This note sets out measurements from PubChem BioAssay AID651812 (National Center for Advancing Translational Sciences (NCATS), 2012).

About 650 (31%) of roughly 2,100 compounds were called active. Inconclusive results (about 16%) are left out. The call rests on the fitted dose curve; in most records, active means well fitted inhibition curve with a large enough effect; inconclusive means small, poorly fitted or top-dose-only effect; inactive means flat fitted curve, though single readings scatter. The list shows a part of the results. Where a call stands in place of a potency, no number is given.
Potency means the concentration at half of the fitted maximal effect.

The nature of the assay: qHTS for inhibitors of Vif-A3G interactions: Cherry picks. Further: nearly all actives have a fitted effect of over 80% in size. The following applies: HeLa A3G-eYFP + Vif (tagged APOBEC3G with the HIV-1 protein that degrades it), 24 h; Potency: eYFP fluorescence increase; series mostly up to 36.9 µM. The method, boiled down: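 HeLa cells stably expressing A3G-eYFP and Vif, cultured overnight then exposed to compounds at several concentrations for 24 hours at 37 C, 5% CO2; cellular yellow fluorescence (488 nm ex, 500-530 nm em) imaged on Acumen, MG132 positive control.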
`CCOc1ccccc1Oc1nc(C)nc2c1oc1ccccc12`: the Potency result was “inactive”.

On to `COc1ccc(NC(=O)c2sc3nc(-c4ccc(OC)cc4)cc(C(F)(F)F)c3c2N)cc1`, for which the Potency is 0.731 µM (active).

Take `Cc1cccc2cc(C#N)c(SCC(=O)N3CC(=O)Nc4ccccc43)nc12`: the Potency is 17.7 µM (active).

For `Cc1ccc(-c2nc(-c3cc4cccc(OCc5cccc(F)c5)c4oc3=O)no2)cc1`, the Potency was 18.4 µM (active).

In the case of `COc1cc(/C=C/C(=O)c2ccc(O)cc2)ccc1OCC#N`, the Potency result is “inactive”.

With `Cc1ccc2[nH]c3c(c2c1)CN(C(=O)CN1CC(C)OC(C)C1)CC3` (centres undefined), the Potency entry is “inactive”.

As for `Cc1ccc(NC(=O)/C(C#N)=C\c2ccc(-c3ccc(Cl)cc3)o2)c(C)c1`, the Potency was 7.31 µM (active).

In the case of `C=C(NC(=O)C(=C)NC(=O)c1csc(C2=NC3c4csc(n4)C4NC(=O)c5csc(n5)C(C(C)(O)C(C)O)NC(=O)C5CSC(=N5)/C(=C/C)NC(=O)C(C(C)O)NC(=O)c5csc(n5)C3(CC2)NC(=O)C(C)NC(=O)C(=C)NC(=O)C(=C)NC(=O)C(C(C)C)NC2C=Cc3c(C(C)O)cc(nc3C2O)C(=O)OC4C)n1)C(N)=O` (centres undefined), the Potency is 4.44 µM (active).

Take `Cc1ccc(C=NNC(=O)c2cc(-c3cccnc3)nc3ccccc23)o1`: the Potency entry was “inactive”.

Regarding `Oc1ccccc1-c1nc(NCc2ccccc2)c2ccccc2n1`, the Potency was 20.6 µM (active).

With `O=C(Nc1ccccc1OC(=O)c1ccccc1)c1ccccc1`, the Potency entry is “inactive”.

With `Cc1ccc(/C=N/NC(=O)c2nc3nc(C)cc(C)n3n2)cc1`, the Potency entry is “inactive”.

`C=CCN1C(=O)/C(=C2/Sc3ccc(OC)cc3N2C)SC1=Nc1cccc(O)c1`: the Potency was 18.4 µM (active).

`COc1ccc(-c2n[nH]c(C)c2-c2ccc(OC)c(OC)c2)c(O)c1`: the Potency result is “inactive”.

On to `COc1cc(CNCCSc2nnnn2C)ccc1OCc1c(F)cccc1Cl`, for which the Potency result is “inactive”.

For `CN(C)c1ccc(/C=C2/C[N+](C)(C)C/C(=C/c3ccc(N(C)C)cc3)C2=O)cc1`, the Potency is 9.2 µM (active).

Regarding `CCOC(=O)c1cc(-c2ccccc2C)n(CC2CC(c3ccc(OC)cc3)=NO2)n1` (centres undefined), the Potency result was “inactive”.

As for `N#CC1=C2SCC(O)(c3ccccc3)N2C(=O)CC1c1ccccc1` (centres undefined), the Potency entry was “inactive”.

For `Cc1c(=O)n(OCc2ccc(Cl)cc2)c2ccccc2[n+]1[O-]`, the Potency entry is “inactive”.

Turning to `CO/N=C\CC(=O)Nc1ccc(Oc2ccccc2)cc1`, the Potency entry was “inactive”.

Turning to `N#C/C(=C/c1ccc(N2CCCCCC2)o1)c1ccc(Cl)cc1`, the Potency is 0.651 µM (active).

For `CN1CCN(c2ccc([N+](=O)[O-])cc2C(=O)c2ccc(Br)cc2)CC1`, the Potency entry is “inactive”.

As for `COc1ccc(CN(C(C)=O)c2cccc(C)c2C)cc1`, the Potency result was “inactive”.

For `O=C(NNc1ncc(C(F)(F)F)cc1Cl)c1c(Cl)cccc1Cl`, the Potency result was “inactive”.

Turning to `CN(C)c1ccc(/C=C2\Cc3ccccc3C2=O)cc1`, the Potency is 3.26 µM (active).

On to `CC(=O)/C(N=Nc1cc(C)ccc1O)=C(\C)O`, for which the Potency is 16.4 µM (active).

`CC(C)CN(CC(C)C)c1ccc(/C=C/c2ccnc3ccccc23)cc1`: the Potency is 23.1 µM (active).

With `COc1cc(/C=C2\SC(=S)N(Nc3ncc(C(F)(F)F)cc3Cl)C2=O)ccc1O`, the Potency was 18.4 µM (active).

As to `CCOc1ccc(Cn2c3ccc(OC)cc3c3nc4ccccc4nc32)cc1`, the Potency is 16.4 µM (active).

Consider `Cc1nc(-c2ccc(Cl)cc2)sc1C(=O)NN`, for which the Potency entry is “inactive”.

On to `CCC(=O)OCc1cnc(C)c2oc(=O)c(C(=O)Nc3ccccc3C(F)(F)F)cc12`, for which the Potency result was “inactive”.

Regarding `COc1ccc(C(=S)N2CCN(c3cccc(Cl)c3)CC2)c(OC)c1`, the Potency entry is “inactive”.

In the case of `Cc1[nH]c2ccccc2c1/C=C/c1ccnc2ccccc12`, the Potency result is “inactive”.

`CCN(CC)c1ccc2cc(-c3nc(-c4ccc(Cl)cc4Cl)cs3)c(=O)oc2c1`: the Potency was 2.91 µM (active).

As for `COc1ccccc1C1=NOC(COc2ccc3c(C)cc(=O)oc3c2)C1` (centres undefined), the Potency entry was “inactive”.

Consider `CC[n+]1c(C=C2C=C(C)OC(C)=C2)sc2ccccc21`, for which the Potency is 8.2 µM (active).

Consider `CC(C)(C)NC(=S)N/N=C\c1ccc(-c2ccc([N+](=O)[O-])cc2)o1`, for which the Potency was 20.6 µM (active).

As for `Cc1ccc(C(=O)CSc2nc(-c3ccccc3)ccc2C#N)cc1`, the Potency was 18.4 µM (active).

Turning to `Cc1ccc(NC(=O)C2CCN(S(=O)(=O)c3ccc(Cl)c(C(F)(F)F)c3)CC2)nc1`, the Potency entry is “inactive”.

For `O=C(/C=C/c1ccco1)NC(=S)Nc1cccc(-c2nc3ccccc3o2)c1`, the Potency entry is “inactive”.

For `C/C(=N/NC(N)=S)c1ccc(Br)s1`, the Potency entry is “inactive”.

As for `COc1ccc(NC(=O)c2sc3nc4c(cc3c2N)CN(Cc2ccccc2)CC4)c(OC)c1`, the Potency was 18.4 µM (active).

For the compound `CCOC(=O)c1c(-c2ccc(OC)cc2)csc1/N=C/C1C(=O)CCCC1=O`, the Potency result is “inactive”.

Regarding `COc1ccc(/C=N\NC(=O)c2ccccc2F)cc1COc1ccc(F)cc1F`, the Potency entry is “inactive”.

As to `O=S(=O)(Nc1nc2ccccc2nc1N1CCN(c2ccccn2)CC1)c1ccc(Cl)cc1`, the Potency is 23.1 µM (active).

Take `COCCCNc1nc2ccccc2nc1NS(=O)(=O)c1ccccc1`: the Potency entry was “inactive”.

As to `CC(=O)Nc1ccc(S(=O)(=O)Nc2nc3ccccc3nc2Nc2ccc(N)cc2)cc1`, the Potency entry was “inactive”.

As to `O=C(NCc1cccnc1)c1cccc(NS(=O)(=O)c2ccc(Br)cc2)c1`, the Potency result was “inactive”.

Consider `COc1ccc2nc3ccccc3nc2c1NC(=O)c1ccc(Cl)cc1`, for which the Potency is 20.6 µM (active).

For the compound `CCOC(=O)c1c(Nc2ccc(Cl)cc2)sc(/C=C2\C=Nc3ccccc32)c1O`, the Potency was 13 µM (active).

For `Nc1cccc(CCc2nc3cc4ccccc4cc3[nH]2)c1`, the Potency entry is “inactive”.

On to `CCN(CC)c1ccc(/C=C2\SC(N)=NC2=O)cc1`, for which the Potency entry was “inactive”.

For the compound `COc1ccc(NC(=O)c2cccc3ccccc23)cc1`, the Potency entry is “inactive”.

As for `COc1ccc(-c2nnc(SCC(=O)NCc3ccccc3)nc2-c2ccc(OC)c(OC)c2)cc1OC`, the Potency result was “inactive”.

`CCSC1=N/C(=C\C=C2/Oc3ccccc3N2CC)C(=O)S1`: the Potency was 14.6 µM (active).

Take `CC1Cc2cc(S(=O)(=O)CCC(=O)NCc3ccc(Cl)cc3)ccc2N1C(=O)C1CC1` (centres undefined): the Potency result is “inactive”.

For `CC(=O)n1c2ccccc2c2nc3ccccc3nc21`, the Potency was 9.2 µM (active).

Turning to `COC(=O)c1c(-c2ccccc2Cl)noc1/C=C/N(C)C`, the Potency result is “inactive”.

Turning to `CCn1c(SCC(=O)Nc2cccc(O)c2)nc2c1c(=O)n(C)c(=O)n2C`, the Potency entry is “inactive”.

On to `CCN(CC)c1ccc(/C=C/C2=C3C=CC=CC3NC=C2)cc1` (centres undefined), for which the Potency was 18.4 µM (active).

For the compound `CC(C)n1cc(/C=C2\NC(=O)N(c3cccc(Cl)c3)C2=O)c2ccccc21`, the Potency entry is “inactive”.

Regarding `O=C(OC12CC3CC(CC(C3)C1)C2)c1ccc(NCc2cc(O)ccc2O)cc1`, the Potency result is “inactive”.

For the compound `COc1cc(C2c3cc4c(cc3C(OC3OC5COC(c6cccs6)OC5C(O)C3O)C3COC(=O)C23)OCO4)cc(OC)c1O` (centres undefined), the Potency entry is “inactive”.

As for `CCOC(=S)SCC(=O)N1CCc2cc(OC)ccc2C1C1C(=O)CCCC1=O` (centres undefined), the Potency result was “inactive”.
